Test results from the supplement of paper PMC8728848.
The full list was thinned out, with the strongest signals kept by preference.

How the values were obtained:
Test in all cases: glycan array binding signal (z-score within array); higher = stronger binding
Conditions in all cases: glycan notation: IUPAC condensed, linker removed
Gal6P(b1-4)GlcNAc = biological target: Gal6P(b1-4)GlcNAc
Summary of the method: (§1)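 The binding signal is a Z-score computed within each array and averaged over linkers. Arrays of the same protein sequence at different concentrations or buffers were also averaged together. Data originate from 3228 arrays in the Consortium for Functional Glycomics database, kept only where the protein sequence was available.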

GalNAc(a1-3)Gal = biological target: GalNAc(a1-3)Gal
Summary of the method: as §1

GalNAc(a1-3)GalNAc = biological target: GalNAc(a1-3)GalNAc
Summary of the method: as §1

GalNAc(b1-4)GlcNAc = biological target: GalNAc(b1-4)GlcNAc
Summary of the method: as §1

[1] = biological target: GlcNAc(a1-4)Gal(b1-4)GlcNAc(b1-3)Gal(b1-4)GlcNAc(b1-3)Gal(b1-4)GlcNAc
Summary of the method: as §1

[2] = biological target: GlcNAc(b1-3)Gal(b1-4)GlcNAc(b1-2)[GlcNAc(b1-3)Gal(b1-4)GlcNAc(b1-6)]Man(a1-6)[GlcNAc(b1-3)Gal(b1-4)GlcNAc(b1-2)Man(a1-3)]Man(b1-4)GlcNAc(b1-4)GlcNAc
Summary of the method: as §1

[3] = biological target: GlcNAc(b1-3)Gal(b1-4)GlcNAc(b1-3)Gal(b1-4)GlcNAc
Summary of the method: as §1

[4] = biological target: GlcNAc(b1-3)Gal(b1-4)GlcNAc(b1-3)Gal(b1-4)GlcNAc(b1-3)Gal(b1-4)GlcNAc(b1-2)Man(a1-3)[GlcNAc(b1-3)Gal(b1-4)GlcNAc(b1-3)Gal(b1-4)GlcNAc(b1-3)Gal(b1-4)GlcNAc(b1-2)Man(a1-6)]Man(b1-4)GlcNAc(b1-4)[Fuc(a1-6)]GlcNAc
Summary of the method: as §1

[5] = biological target: GlcNAc(b1-3)Gal(b1-4)GlcNAc(b1-3)[GlcNAc(b1-3)Gal(b1-4)GlcNAc(b1-3)]GalNAc
Summary of the method: as §1

[6] = biological target: GlcNAc(b1-3)[GlcNAc(b1-4)][GlcNAc(b1-6)]GlcNAc
Summary of the method: as §1

[7] = biological target: GlcNAc(b1-3)[GlcNAc(b1-6)]GalNAc
Summary of the method: as §1

[8] = biological target: GlcNAc(b1-4)GlcNAc(b1-4)GlcNAc
Summary of the method: as §1

Kdn(a2-3)Gal(b1-3)GlcNAc = biological target: Kdn(a2-3)Gal(b1-3)GlcNAc
Summary of the method: as §1

[9] = biological target: Man(a1-2)Man(a1-2)Man(a1-3)Man
Summary of the method: as §1

[10] = biological target: Man(a1-2)Man(a1-2)Man(a1-6)[Man(a1-3)]Man
Summary of the method: as §1

Man(a1-2)Man(a1-3)Man = biological target: Man(a1-2)Man(a1-3)Man
Summary of the method: as §1

[11] = biological target: Man(a1-2)Man(a1-3)[Man(a1-2)Man(a1-6)]Man
Summary of the method: as §1

[12] = biological target: Man(a1-2)Man(a1-3)[Man(a1-2)Man(a1-6)]Man(a1-6)[Man(a1-2)Man(a1-2)Man(a1-3)]Man
Summary of the method: as §1

[13] = biological target: Man(a1-2)Man(a1-6)[Man(a1-3)]Man(a1-6)[Man(a1-2)Man(a1-2)Man(a1-3)]Man(b1-4)GlcNAc(b1-4)GlcNAc
Summary of the method: as §1

Man(a1-3)[Man(a1-6)]Man = biological target: Man(a1-3)[Man(a1-6)]Man
Summary of the method: as §1

[14] = biological target: Man(a1-3)[Man(a1-6)]Man(a1-6)[Man(a1-2)Man(a1-3)]Man(b1-4)GlcNAc(b1-4)GlcNAc
Summary of the method: as §1

[15] = biological target: Neu5Ac(a2-3)Gal(b1-3)GalNAc(b1-4)Gal(b1-4)Glc
Summary of the method: as §1

[16] = biological target: Neu5Ac(a2-3)Gal(b1-3)GlcNAc6S
Summary of the method: as §1

[17] = biological target: Neu5Ac(a2-3)Gal(b1-3)[GlcNAc(b1-6)]GalNAc
Summary of the method: as §1

[18] = biological target: Neu5Ac(a2-3)Gal(b1-3)[Neu5Ac(a2-6)]GalNAc
Summary of the method: as §1

[19] = biological target: Neu5Ac(a2-3)Gal(b1-4)GlcNAc(b1-2)Man(a1-3)[GlcNAc(b1-4)][Neu5Ac(a2-3)Gal(b1-4)GlcNAc(b1-2)Man(a1-6)]Man(b1-4)GlcNAc(b1-4)GlcNAc
Summary of the method: as §1

[20] = biological target: Neu5Ac(a2-3)Gal(b1-4)GlcNAc(b1-3)Gal(b1-3)GlcNAc
Summary of the method: as §1

[21] = biological target: Neu5Ac(a2-3)Gal(b1-4)GlcNAc(b1-3)Gal(b1-4)GlcNAc(b1-3)Gal(b1-4)GlcNAc(b1-2)Man(a1-3)[Neu5Ac(a2-3)Gal(b1-4)GlcNAc(b1-3)Gal(b1-4)GlcNAc(b1-3)Gal(b1-4)GlcNAc(b1-2)Man(a1-6)]GalNAc
Summary of the method: as §1

[22] = biological target: Neu5Ac(a2-3)Gal(b1-4)[Fuc(a1-3)]GlcNAc(b1-6)[Gal(b1-3)]GalNAc
Summary of the method: as §1

[23] = biological target: Neu5Ac(a2-6)Gal(b1-4)GlcNAc(b1-2)Man(a1-3)[Neu5Ac(a2-6)Gal(b1-4)GlcNAc(b1-2)Man(a1-6)]Man(b1-4)GlcNAc(b1-4)[Fuc(a1-6)]GlcNAc
Summary of the method: as §1

[24] = biological target: Neu5Ac(a2-6)Gal(b1-4)GlcNAc(b1-2)Man(a1-6)Man(b1-4)GlcNAc(b1-4)GlcNAc
Summary of the method: as §1

[25] = biological target: Neu5Ac(a2-6)Gal(b1-4)GlcNAc(b1-6)GalNAc
Summary of the method: as §1

B1: Mincle (Bos taurus) (protein)
chain: MNSSTSPASQTERRCFSFQLFSWAIAGTSILLLSACFITRCVVTYSIFQLCDEKKFQPPGDSMELSCYNDGSGSVKNCCPLKWFHFQSSCYLFSPDTMSWRASLKNCSSMGAHLVVINTQEEQEFLYYTKPRKKEFYIGLTDQVTEGQWQWVDGTPFTKSLSFWDAGEPNNLVIVEDCATIRDSSNPRQNWNDVPCFFNMFRVCEMPERKI
- glycan array binding signal (z-score) (Gal6P(b1-4)GlcNAc): -0.035
- glycan array binding signal (z-score) (GalNAc(a1-3)Gal): -1.18
- glycan array binding signal (z-score) (GalNAc(a1-3)GalNAc): 0.166
- glycan array binding signal (z-score) (GalNAc(b1-4)GlcNAc): -0.149
- glycan array binding signal (z-score) [1]: 0.104
- glycan array binding signal (z-score) [2]: 1.42
- glycan array binding signal (z-score) [3]: -0.57
- glycan array binding signal (z-score) [4]: -0.142
- glycan array binding signal (z-score) [5]: 0.084
- glycan array binding signal (z-score) [6]: 5.17
- glycan array binding signal (z-score) [7]: 0.888
- glycan array binding signal (z-score) [8]: -0.899
- glycan array binding signal (z-score) (Kdn(a2-3)Gal(b1-3)GlcNAc): 0.033
- glycan array binding signal (z-score) [9]: 6.56
- glycan array binding signal (z-score) [10]: 4.79
- glycan array binding signal (z-score) (Man(a1-2)Man(a1-3)Man): 3.01
- glycan array binding signal (z-score) [11]: 7.29
- glycan array binding signal (z-score) [12]: 3.54
- glycan array binding signal (z-score) [13]: 0.474
- glycan array binding signal (z-score) (Man(a1-3)[Man(a1-6)]Man): 6.16
- glycan array binding signal (z-score) [14]: 3.43
- glycan array binding signal (z-score) [15]: -1.13
- glycan array binding signal (z-score) [16]: 1.11
- glycan array binding signal (z-score) [17]: -0.595
- glycan array binding signal (z-score) [18]: -0.943
- glycan array binding signal (z-score) [19]: 0.061
- glycan array binding signal (z-score) [20]: 0.02
- glycan array binding signal (z-score) [21]: 4.3
- glycan array binding signal (z-score) [22]: 0.16
- glycan array binding signal (z-score) [23]: 0.527
- glycan array binding signal (z-score) [24]: 0.271
- glycan array binding signal (z-score) [25]: 0.439
